Laboratory results reported in PubChem BioAssay AID1159580 (chemical genetic matrix, 2015).
Out of some 5,500 compounds screened, about 2,000 (36%) were called active. Another 18% or so got no clear call; they are omitted. Cut-off read from the data, not from the text of the source: active = normalized growth mostly below about 0.91 (no sharp cut-off); inconclusive = no clear call, values can overlap the other calls; inactive = mostly above about 0.92. Some of the results follow.

Assay: chemical genetic growth profiling, strain panel (AID 1159580);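 note: tested at 20 µM; growth read once vehicle control cultures reached saturation at 30 °C; 1 = growth at the plate median or of vehicle wells; lower values mean less growth of the strain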
Settings: S. cerevisiae deletion strains, growth OD
[1] = locus YDL101C, strain DUN1, stronger effect = lower value
[2] = locus YHR030C, strain SLT2, stronger effect = lower value
[3] = locus YAR019C, strain CDC15, stronger effect = lower value
[4] = locus YBL105C, strain PKC1, stronger effect = lower value
[5] = locus YBR135W, strain CKS1, stronger effect = lower value
[6] = locus YBR136W, strain MEC1, stronger effect = lower value
[7] = locus YBR160W, strain CDC28, stronger effect = lower value
[8] = locus YDL017W, strain CDC7, stronger effect = lower value
[9] = locus YDL028C, strain MPS1, stronger effect = lower value
[10] = locus YDL108W, strain KIN28, stronger effect = lower value
[11] = locus YDL132W, strain cdc53, stronger effect = lower value
[12] = locus YDL214C, strain PRR2, stronger effect = lower value
[13] = locus YDR052C, strain DBF4, stronger effect = lower value
[14] = locus YDR054C, strain cdc34, stronger effect = lower value
[15] = locus YDR226W, strain ADK1, stronger effect = lower value
[16] = locus YDR477W, strain SNF1, stronger effect = lower value
[17] = locus YER123W, strain YCK3, stronger effect = lower value
[18] = locus YER133W, strain GLC7, stronger effect = lower value
[19] = locus YFL009W, strain cdc4, stronger effect = lower value
[20] = locus YFL029C, strain CAK1, stronger effect = lower value
[21] = locus YFR003C, strain YPI1, stronger effect = lower value
[22] = locus YFR019W, strain FAB1, stronger effect = lower value
[23] = locus YFR028C, strain CDC14, stronger effect = lower value
[24] = locus YGR040W, strain KSS1, stronger effect = lower value
[25] = locus YGR052W, strain FMP48, stronger effect = lower value
[26] = locus YGR092W, strain DBF2, stronger effect = lower value
[27] = locus YHR079C, strain IRE1, stronger effect = lower value
[28] = locus YHR082C, strain KSP1, stronger effect = lower value
[29] = locus YHR205W, strain SCH9, stronger effect = lower value
[30] = locus YIL147C, strain SLN1, stronger effect = lower value
[31] = locus YJL095W, strain BCK1, stronger effect = lower value
[32] = locus YJL128C, strain PBS2, stronger effect = lower value
[33] = locus YJL157C, strain FAR1, stronger effect = lower value
[34] = locus YJR016C, strain ILV3, stronger effect = lower value
[35] = locus YJR066W, strain TOR1 (second series), stronger effect = lower value
[36] = locus YJR066W, strain TOR1, stronger effect = lower value
[37] = locus YKL048C, strain ELM1, stronger effect = lower value
[38] = locus YKL067W, strain YNK1, stronger effect = lower value
[39] = locus YKL101W, strain HSL1, stronger effect = lower value
[40] = locus YKL193C, strain SDS22, stronger effect = lower value
[41] = locus YKL203C, strain TOR2, stronger effect = lower value
[42] = locus YLR113W, strain HOG1, stronger effect = lower value
[43] = locus YLR133W, strain CKI1, stronger effect = lower value
[44] = locus YLR403W, strain SFP1, stronger effect = lower value
[45] = locus YML070W, strain DAK1, stronger effect = lower value
[46] = locus YMR001C, strain CDC5, stronger effect = lower value
[47] = locus YMR205C, strain PFK2 (second series), stronger effect = lower value
[48] = locus YMR277W, strain FCP1, stronger effect = lower value
[49] = locus YNL006W, strain LST8, stronger effect = lower value
[50] = locus YNL020C, strain ARK1, stronger effect = lower value
[51] = locus YNL161W, strain CBK1, stronger effect = lower value
[52] = locus YNL183C, strain NPR1, stronger effect = lower value
[53] = locus YNL207W, strain RIO2, stronger effect = lower value
[54] = locus YNL222W, strain SSU72, stronger effect = lower value
[55] = locus YNL307C, strain MCK1 (second series), stronger effect = lower value
[56] = locus YOL078W, strain AVO1, stronger effect = lower value
[57] = locus YOL136C, strain PFK27, stronger effect = lower value
[58] = locus YOR061W, strain CKA2, stronger effect = lower value
[59] = locus YOR119C, strain RIO1, stronger effect = lower value
[60] = locus YOR231W, strain MKK1, stronger effect = lower value
[61] = locus YOR329C, strain SCD5, stronger effect = lower value
[62] = locus YPL031C, strain PHO85, stronger effect = lower value
[63] = locus YPL153C, strain RAD53, stronger effect = lower value
[64] = locus YPL204W, strain HRR25, stronger effect = lower value
[65] = locus YPL209C, strain IPL1, stronger effect = lower value
[66] = locus YPL256C, strain CLN2, stronger effect = lower value
[67] = locus YPR025C, strain CCL1, stronger effect = lower value
[68] = locus YPR106W, strain ISR1, stronger effect = lower value
[69] = locus YPR111W, strain DBF20, stronger effect = lower value
[70] = strain NNK1, stronger effect = lower value
[71] = strain TSCII, stronger effect = lower value

Measured: normalized growth

COc1ccccc1N1CC(C)(C)C(=O)N(C(=O)c2c(F)cccc2Cl)C1=S
inactive: locus YAL013W, strain DEP1, stronger effect = lower value 1.02 | locus YBR229C, strain ROT2, stronger effect = lower value 1.02 | locus YCL061C, strain MRC1, stronger effect = lower value 1.02 | [1] 1.03 | locus YDR150W, strain NUM1, stronger effect = lower value 0.933 | locus YEL061C, strain CIN8, stronger effect = lower value 0.985 | locus YGR078C, strain PAC10, stronger effect = lower value 1.02 | [2] 1.01 | locus YHR087W, strain rtc3, stronger effect = lower value 0.986 | locus YJL187C, strain SWE1, stronger effect = lower value 1.02 | locus YJR043C, strain POL32, stronger effect = lower value 1.03 | locus YJR075W, strain HOC1, stronger effect = lower value 1 | locus YKL190W, strain CNB1, stronger effect = lower value 1 | locus YLR039C, strain RIC1, stronger effect = lower value 0.862 | locus YLR058C, strain SHM2 (second series), stronger effect = lower value 0.995 | locus YLR085C, strain ARP6, stronger effect = lower value 0.984 | locus YLR262C, strain YPT6, stronger effect = lower value 0.86 | locus YML094W, strain GIM5, stronger effect = lower value 1 | locus YMR219W, strain ESC1, stronger effect = lower value 1.02 | locus YMR263W, strain SAP30, stronger effect = lower value 0.954 | locus YNL128W, strain TEP1, stronger effect = lower value 1.02 | locus YNL153C, strain GIM3, stronger effect = lower value 1 | locus YNL298W, strain CLA4 (second series), stronger effect = lower value 1.01 | locus YNL322C, strain KRE1, stronger effect = lower value 1.01 | locus YNR030W, strain Alg12, stronger effect = lower value 1 | locus YPL055C, strain LGE1, stronger effect = lower value 0.899 | locus YPL241C, strain CIN2, stronger effect = lower value 1.01 | locus YPR135W, strain CTF4, stronger effect = lower value 0.985

O=C(Nc1cc(Cl)cc(Cl)c1)c1cc(Cl)ccc1O
active: [13] 0.91 | [26] 0.321 | [2] 0.799 | [29] 0.504 | [33] 0.648 | [37] 0.802 | [42] 0.844 | [44] 0.642 | [50] 0.68 | [55] 0.615 | [66] 0.836
inactive: [3] 0.93 | [4] 0.94 | [5] 0.922 | [6] 0.943 | [7] 0.934 | [8] 0.936 | [9] 0.94 | [1] 0.981 | [10] 0.924 | [11] 0.917 | [12] 0.785 | [14] 0.921 | [15] 0.973 | [16] 0.838 | [17] 0.75 | [18] 0.74 | [19] 0.924 | [20] 0.923 | [21] 0.935 | [22] 0.83 | [23] 0.928 | [24] 0.836 | [25] 0.785 | [27] 0.584 | [28] 0.853 | [30] 0.94 | [31] 0.751 | [32] 0.917 | [34] 0.924 | [35] 0.668 | [36] 0.705 | [38] 0.759 | [39] 0.827 | [40] 0.93 | [41] 0.818 | [43] 0.779 | [45] 0.805 | [46] 0.93 | [47] 0.784 | [48] 0.927 | [49] 0.923 | [51] 0.936 | [52] 0.899 | [53] 0.939 | [54] 0.924 | [56] 0.925 | [57] 0.797 | [58] 0.693 | [59] 0.858 | [60] 0.843 | [61] 0.939 | [62] 0.823 | [63] 0.801 | [64] 0.722 | [65] 0.925 | [67] 0.936 | [68] 0.956 | [69] 0.95 | [70] 0.965 | [71] 0.938

O=C(Nc1ccc(F)cc1F)c1cc(Cl)ccc1O
inactive: [3] 0.935 | [4] 0.933 | [5] 0.943 | [6] 0.94 | [7] 0.945 | [8] 0.935 | [9] 0.937 | [1] 0.979 | [10] 0.936 | [11] 0.97 | [12] 0.876 | [13] 0.926 | [14] 0.928 | [15] 0.931 | [16] 0.947 | [17] 0.864 | [18] 0.9 | [19] 0.923 | [20] 0.941 | [21] 0.929 | [22] 0.933 | [23] 0.925 | [24] 0.952 | [25] 1 | [26] 0.683 | [2] 0.927 | [27] 0.845 | [28] 0.989 | [29] 0.694 | [30] 0.938 | [31] 0.877 | [32] 0.918 | [33] 0.827 | [34] 0.939 | [35] 0.952 | [36] 1.03 | [37] 0.935 | [38] 0.884 | [39] 0.961 | [40] 0.941 | [41] 1.03 | [42] 0.98 | [43] 0.889 | [44] 0.708 | [45] 0.936 | [46] 0.94 | [47] 0.901 | [48] 0.952 | [49] 0.938 | [50] 0.84 | [51] 0.934 | [52] 1.02 | [53] 0.944 | [54] 0.939 | [55] 0.857 | [56] 0.939 | [57] 0.909 | [58] 0.89 | [59] 1.01 | [60] 0.996 | [61] 0.939 | [62] 0.928 | [63] 0.922 | [64] 0.915 | [65] 0.937 | [66] 0.927 | [67] 0.945 | [68] 0.94 | [69] 0.947 | [70] 0.965 | [71] 0.934
